This is part of a sample that, as a whole, favours compounds with a hit. Of some 83,000 tested, about 20% had one in any assay.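 Method: cells in 96-well plates; compound added at one concentration; 48 h incubation; percent growth measured; values under 10 scored active.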 Unmarked numbers belong to inactive results. Active and inactive are the calls of the source.
Key:
Assay in all cases: NCI-60 one-dose screen, 48 h (100 = growth as untreated, 0 = no growth, -100 = all killed)
Settings in all cases: 10 µM unless noted
NCI-H23 lung = test system: NCI-H23 lung
NCI-H226 lung = test system: NCI-H226 lung
NCI-H322M lung = test system: NCI-H322M lung
HOP-62 NSCLC = test system: HOP-62 NSCLC
NCI-H460 lung = test system: NCI-H460 lung
HOP-92 NSCLC = test system: HOP-92 NSCLC
NCI-H522 lung = test system: NCI-H522 lung
A549/ATCC NSCLC = test system: A549/ATCC NSCLC
786-0 renal = test system: 786-0 renal
COLO 205 colon = test system: COLO 205 colon

SMILES	growth (NCI-H23 lung)	growth (NCI-H226 lung)	growth (NCI-H322M lung)	growth (HOP-62 NSCLC)	growth (NCI-H460 lung)	growth (HOP-92 NSCLC)	growth (NCI-H522 lung)	growth (A549/ATCC NSCLC)	growth (786-0 renal)	growth (COLO 205 colon)
NC(=S)N/N=C/c1ccc(OC(=O)COc2ccccc2)cn1	28.2%	92%	54%	57.9%	83.5%	63.8%	58%	107%	22%	85.9%
CCN1CCCC(N2c3ccccc3Sc3ccccc32)C1 (stereo not given)	103%	113%	86%	104%	104%	74%	94.9%	103%	87.7%	96.6%
Cc1ccc(S(=O)(=O)Oc2ccc3sc4c(CO)ccc(NCCN(C)C)c4c(=O)c3c2)cc1	-79.5% [100 µM] (active)	-42.2% [100 µM] (active)	-98.2% [100 µM] (active)	-68.3% [100 µM] (active)	-83% [100 µM] (active)	-80.1% [100 µM] (active)	-74.4% [100 µM] (active)	-70.9% [100 µM] (active)	-73.4% [100 µM] (active)	-87.6% [100 µM] (active)
COC1OC(CO)C(OC)C(O)C1O (stereo not given)	105%	102%	99.9%	102%	97.4%	111%	113%	103%	101%	113%
CC(=O)NC(CCc1ccc(Cl)c(Cl)c1)c1cccc(O)c(=O)c1 (stereo not given)	21.8%	-13.8% (active)	5% (active)	10.3%	3.68% (active)	4.89% (active)	15.7%	8.58% (active)	10.2%	16.7%
COc1nc2ccccc2s1	94.7%	97.3%	111%	114%	99.4%	99.2%	96.3%	96.8%	104%	93.1%
CCOC(=O)CO	104%	99.8%	98.2%	104%	106%	95.6%	97%	102%	105%	117%
N#Cc1ccc2nc[nH]c2c1	99.1%	90.9%	108%	110%	107%	101%	102%	101%	106%	112%
CC(CC(CCC(=O)O)(c1ccccc1)c1ccccc1)N(C)C (stereo not given)	98.8%	95.3%	95.9%	96.6%	107%	102%	105%	89.8%	98.5%	104%
COc1cc(C(=O)NC(=S)NCc2ccncc2)cc(OC)c1OC	91.8%	86.4%	89.5%	107%	110%	89.2%	56.7%	99%	97.5%	95.3%
CC(=O)N=c1ccc2nc3c(cc(N)c4ccccc43)oc-2c1	-27.8% (active)	80.4%	3.7% (active)	1.21% (active)	-41.2% (active)	-56.9% (active)	-78.1% (active)	11.2%	-43.8% (active)	-84.6% (active)
CCCCCC/C=C\CCCCCCCCCc1cc(O)cc(OC)c1O	11.2%	24.2%	4.07% (active)	21.8%	8.62% (active)	-45% (active)	-76.8% (active)	16.8%	10.6%	-65.3% (active)
C=C(c1ccc(N(C)C)cc1)c1ccc(N(C)C)cc1	16.2%	44.3%	29.7%	23.1%	6.37% (active)	-2.12% (active)	-28.6% (active)	30.8%	34.6%	-4.63% (active)
OCC(O)COc1ccc(Cl)cc1Cl (stereo not given)	105%	106%	95.1%	88.4%	111%	130%	79.5%	72.6%	93.4%	94%
C[n+]1c(/C=C\C=C\N2CCCCC2)sc2ccccc21	12.1%	17.7%	17.6%	-29.1% (active)	0.479% (active)	-42.3% (active)	-49.3% (active)	-13.7% (active)	-42.4% (active)	-42.7% (active)
Cc1ccc(C)c2c1CCC2=O	95.4%	91.4%	101%	93.2%	97.4%	94.7%	96.7%	114%	99.6%	114%
C=CCC(OC(C)=O)c1ccc(C(C)C)cc1 (stereo not given)	108%	106%	120%	109%	106%	86.7%	86.6%	92.3%	108%	122%
C=C(OC(C)=O)c1ccccc1	97.1%	107%	113%	85.5%	102%	87.5%	88.5%	86.7%	104%	109%
Nc1cc(N)ncn1	95.1%	93.9%	103%	112%	107%	96%	104%	103%	104%	104%
CC1CCC(C(C)(C)[N+](C)(C)C)CC1 (stereo not given)	100%	100%	106%	96.9%	107%	101%	106%	95.9%	96.1%	106%
COCC(N)=O	103%	99%	100%	95%	108%	94.5%	100%	104%	92%	111%

SMILES	growth (NCI-H23 lung)	growth (NCI-H226 lung)	growth (NCI-H322M lung)	growth (HOP-62 NSCLC)	growth (NCI-H460 lung)	growth (HOP-92 NSCLC)	growth (NCI-H522 lung)	growth (A549/ATCC NSCLC)	growth (786-0 renal)	growth (COLO 205 colon)
CC(C)c1ccc(C(=O)OCCCl)cc1	94%	106%	92.7%	82.2%	105%	163%	97.2%	97.9%	95.2%	110%
C/C(O)=C(/C=N/C(=S)Nc1ccccc1)C(=O)Nc1ccccc1C	103%	95.8%	104%	99.4%	106%	92.6%	94.5%	97.3%	102%	110%
O=C(O)CSCC(=O)Nc1cc(C(F)(F)F)ccc1Cl	111%	109%	103%	105%	134%	104%	99.9%	106%	107%	121%
C1CCc2onc(-c3noc4c3CCCCC4)c2CC1	110%	123%	102%	101%	140%	93.6%	95.8%	102%	103%	118%
CCN(CC)CCCC(C)NC(=S)N/N=C(\C)c1ccccn1 (stereo not given)	73.1%	33.2%	31.9%	45.4%	24.7%	46.1%	47.2%	48.9%	23.4%	28.9%
NC(=O)N1CCOCC1	106%	100%	106%	95.4%	108%	72.9%	94.2%	106%	108%	113%
C/C(O)=C(/C=N\C(=S)Nc1ccc(S(=O)(=O)Nc2nccs2)cc1)C(=O)Nc1ccccc1C	94.6%	73.2%	99.7%	96.1%	102%	87.5%	91.6%	92.6%	96.7%	104%
CCCC(=O)c1cccs1	95.3%	93.2%	112%	99.9%	105%	84.7%	107%	99.3%	92.1%	111%
Cn1c(=O)c2nc3c(=O)n(C)c(=O)n(C)c3nc2n(C)c1=O	95.1%	107%	101%	93%	102%	127%	93.8%	126%	91.2%	126%
CCOc1ccncc1[N+](=O)[O-]	106%	102%	110%	99.1%	108%	102%	106%	97.5%	106%	110%
C=CCOc1ccc(Cl)cc1Cl	111%	104%	113%	113%	110%	77.3%	108%	109%	104%	109%
O=C(O)Cc1ccc(Cl)cc1	114%	96%	108%	86.9%	107%	38.8%	101%	120%	93.7%	107%
OCC1OC(n2ccc3c2ncn2ncnc32)C(O)C1O (stereo not given)	35.8%	25.1%	38.4%	37.3%	26.5%	-0.422% (active)	82.7%	50.6%	31.9%	35%
Cn1c(=O)c2[nH]c(CCCCC(=O)O)nc2n(C)c1=O	114%	118%	101%	108%	116%	88.9%	96.2%	103%	114%	103%
CCC(=O)C1C(=O)c2ccccc2C1=O	101%	104%	102%	99%	115%	85.8%	86.6%	113%	107%	122%
O=C(NC1CCCCC1)c1ccc(Cl)cc1	95.7%	92.5%	98.1%	92.8%	101%	95%	96.2%	99.9%	103%	109%
CC(CCC#N)(CCC#N)C(=O)c1ccccc1	109%	107%	112%	107%	104%	61%	88.1%	97.1%	110%	117%
NC(=S)N/N=C/c1ccc(OC(=O)COc2ccc(Cl)cc2)cn1	33.5%	93.5%	42.5%	53%	69.7%	66.9%	43.3%	107%	32.5%	84.7%
O=CNCCc1ccccc1	102%	98.9%	106%	90.8%	111%	88.5%	104%	96.8%	102%	103%
Cc1ccc[n+](CCC(N)=O)c1	95.3%	99.6%	103%	87.2%	91.4%	91.5%	90.2%	93.7%	94.4%	107%
S=c1nc(-c2ccccn2)c(-c2ccccn2)n[nH]1	100%	101%	103%	110%	112%	66.2%	82.7%	105%	98.4%	115%

SMILES	growth (NCI-H23 lung)	growth (NCI-H226 lung)	growth (NCI-H322M lung)	growth (HOP-62 NSCLC)	growth (NCI-H460 lung)	growth (HOP-92 NSCLC)	growth (NCI-H522 lung)	growth (A549/ATCC NSCLC)	growth (786-0 renal)	growth (COLO 205 colon)
O=C(NC(=S)N1CC=CCC1)c1ccccc1	107%	104%	116%	109%	113%	104%	77.3%	103%	111%	118%
CCCCOC(=O)c1ccc(NC(=O)CCl)cc1	10.4%	71%	93.7%	102%	35.8%	27%	-77.7% (active)	69.4%	70.2%	68.8%
O=C(N/N=C\c1ccc(Cl)cc1Cl)c1ccncc1	103%	102%	106%	112%	105%	87.9%	84.8%	91%	90.5%	118%
Cc1ccc(N)c(S(=O)(=O)O)c1	98.6%	103%	93.8%	85.8%	104%	112%	156%	125%	101%	106%
Cc1ccc(O)c(N)c1	121%	97%	98.1%	132%	103%	126%	70.6%	98.7%	115%	117%
CCOC(=O)C(C#N)=C1CCN(C)CC1	94.3%	111%	107%	104%	111%	97.9%	105%	101%	110%	108%
CC(C)NC(=O)OCc1c(COC(=O)NC(C)C)c(-c2ccc(Cl)cc2)n2c1CCC2	36.5%	63%	62.8%	46.4%	24.6%	26.2%	51.2%	66.5%	36.4%	57.2%
CCC1CCC(C)NC1 (stereo not given)	91.3%	93.4%	108%	101%	99.7%	87.3%	99.2%	105%	102%	103%
CCOC(C=O)OCC	99%	104%	104%	99.5%	113%	95.8%	93.1%	97.4%	99.7%	105%
O=C(Nc1c(Cl)cc(Cl)cc1Cl)ON=C1CCCCC1	104%	99.4%	106%	100%	111%	132%	95.2%	99.2%	99.8%	126%
O=C(Nc1ccccc1)c1ccco1	96.2%	99.1%	101%	101%	108%	98.8%	100%	97.9%	92.8%	115%
CCOC(=O)Nc1nccs1	112%	99.6%	99.6%	103%	104%	92.3%	104%	98.3%	100%	104%
CCOC(=N)CC(=O)Nc1cccc(C)c1Cl	100%	84.5%	99.6%	102%	105%	89.1%	110%	106%	106%	100%
CN(C)c1ccc(/C=C/C(=O)c2ccc(NC(N)=O)cc2)cc1	96.9%	104%	97%	94.1%	102%	103%	95.3%	84.5%	97.1%	112%
CC1CN(CCO)CC(C)O1 (stereo not given)	106%	95.2%	102%	99.3%	110%	103%	108%	100%	104%	117%
O=[N+]([O-])c1c(Cl)ncnc1Cl	111%	100%	125%	104%	93.2%	85.7%	97.3%	92.8%	109%	113%
CC(=O)OCC1OC(n2cnc3c(=S)nc(N)[nH]c32)C(OC(C)=O)C1OC(C)=O (stereo not given)	88.3%	68.2%	77.3%	49.3%	67.2%	28.4%	83.5%	105%	66%	120%
CC1CC2C3CCC4=CC(=O)CCC4(C)C3CCC2(C)C1(O)C(=O)CO (stereo not given)	115%	103%	109%	106%	117%	100%	92.2%	88.6%	112%	117%
Nc1cccc2cccc(O)c12	90.6%	96.1%	79.2%	104%	86.5%	83.8%	70.5%	106%	108%	102%
